# Measurements: article PMC7862700, “An all-to-all approach to the identification of sequence-specific readers for epigenetic DNA modifications on cytosine”
# Tests used:
# Test in all cases: DAPPL (digital affinity profiling via proximity ligation, sequencing); 10 mM Tris-HCl pH 7.5, 50 mM NaCl, 1 mM DTT, 4% glycerol, room temperature, 30 min; GST-TFs on glutathione beads, 16-mer random dsDNA library, 0.1% formaldehyde crosslink after washing; high values mean tight binding
# [1] = target: T1, FLI1 (Homo sapiens, UniProt Q01543 1-452); conditions: protein: recombinant; tags: N-terminal GST; dsDNA, one strand shown
# T1 sequence: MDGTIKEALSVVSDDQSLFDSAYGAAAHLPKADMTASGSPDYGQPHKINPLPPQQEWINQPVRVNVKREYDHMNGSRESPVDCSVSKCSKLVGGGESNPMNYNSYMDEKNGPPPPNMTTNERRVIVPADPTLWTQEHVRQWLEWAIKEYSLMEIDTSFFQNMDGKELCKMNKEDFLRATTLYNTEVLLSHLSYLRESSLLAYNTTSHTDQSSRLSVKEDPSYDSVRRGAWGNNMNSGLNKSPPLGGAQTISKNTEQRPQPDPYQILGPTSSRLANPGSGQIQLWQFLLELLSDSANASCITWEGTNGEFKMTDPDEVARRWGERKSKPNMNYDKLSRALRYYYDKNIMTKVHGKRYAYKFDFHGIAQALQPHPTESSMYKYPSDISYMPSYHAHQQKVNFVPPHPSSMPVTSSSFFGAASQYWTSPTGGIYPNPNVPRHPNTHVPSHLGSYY
# Summary of the method: (§1)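 A tag-only sample was pooled with DNA-barcoded human transcription factors that had been expressed in yeast as GST fusions and captured on glutathione beads. The pools were incubated for 30 min at room temperature with 200 nmole of a random double-stranded 16-mer DNA library in Tris/NaCl/DTT/glycerol buffer, then washed, crosslinked with 0.1% formaldehyde, proximity-ligated (BsaI/T4 ligase, 1 h, 37 °C), PCR-amplified and sequenced on an Illumina NextSeq500. Binding signal is each hexamer's read frequency for a factor divided by its frequency for the tag-only sample.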
# [2] = target: T2, ELK1 (Homo sapiens, UniProt P19419 1-428); conditions: protein: recombinant; tags: N-terminal GST; dsDNA, one strand shown
# T2 sequence: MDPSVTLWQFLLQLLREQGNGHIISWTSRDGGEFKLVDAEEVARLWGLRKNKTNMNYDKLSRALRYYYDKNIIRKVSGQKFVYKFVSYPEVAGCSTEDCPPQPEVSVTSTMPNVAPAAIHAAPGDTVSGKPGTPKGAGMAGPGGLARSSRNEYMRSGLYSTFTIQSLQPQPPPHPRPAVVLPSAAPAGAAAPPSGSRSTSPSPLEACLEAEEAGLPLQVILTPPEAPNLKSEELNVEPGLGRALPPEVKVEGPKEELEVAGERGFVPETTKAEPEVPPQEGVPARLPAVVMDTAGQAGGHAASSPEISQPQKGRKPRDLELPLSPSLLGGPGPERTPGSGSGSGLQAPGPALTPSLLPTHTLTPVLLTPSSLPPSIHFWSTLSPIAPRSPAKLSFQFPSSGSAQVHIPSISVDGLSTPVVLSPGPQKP
# Summary of the method: as §1
# [3] = target: T3, GABPA (Homo sapiens, UniProt Q06546 1-454); conditions: protein: recombinant; tags: N-terminal GST; dsDNA, one strand shown
# T3 sequence: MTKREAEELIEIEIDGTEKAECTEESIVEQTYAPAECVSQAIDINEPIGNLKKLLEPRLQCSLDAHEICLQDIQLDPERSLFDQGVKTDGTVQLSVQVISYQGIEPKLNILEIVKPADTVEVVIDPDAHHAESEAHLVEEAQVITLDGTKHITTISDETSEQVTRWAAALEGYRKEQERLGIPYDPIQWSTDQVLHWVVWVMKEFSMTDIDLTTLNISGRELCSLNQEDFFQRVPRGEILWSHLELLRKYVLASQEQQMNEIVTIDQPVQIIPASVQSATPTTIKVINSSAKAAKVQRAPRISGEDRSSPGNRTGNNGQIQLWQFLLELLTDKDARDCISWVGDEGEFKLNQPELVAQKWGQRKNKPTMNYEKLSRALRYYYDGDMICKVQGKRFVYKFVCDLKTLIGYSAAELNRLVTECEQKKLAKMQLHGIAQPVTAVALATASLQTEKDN
# Summary of the method: as §1
# [4] = target: T4, ERG (Homo sapiens, UniProt P11308 1-479); conditions: protein: recombinant; tags: N-terminal GST; dsDNA, one strand shown
# T4 sequence: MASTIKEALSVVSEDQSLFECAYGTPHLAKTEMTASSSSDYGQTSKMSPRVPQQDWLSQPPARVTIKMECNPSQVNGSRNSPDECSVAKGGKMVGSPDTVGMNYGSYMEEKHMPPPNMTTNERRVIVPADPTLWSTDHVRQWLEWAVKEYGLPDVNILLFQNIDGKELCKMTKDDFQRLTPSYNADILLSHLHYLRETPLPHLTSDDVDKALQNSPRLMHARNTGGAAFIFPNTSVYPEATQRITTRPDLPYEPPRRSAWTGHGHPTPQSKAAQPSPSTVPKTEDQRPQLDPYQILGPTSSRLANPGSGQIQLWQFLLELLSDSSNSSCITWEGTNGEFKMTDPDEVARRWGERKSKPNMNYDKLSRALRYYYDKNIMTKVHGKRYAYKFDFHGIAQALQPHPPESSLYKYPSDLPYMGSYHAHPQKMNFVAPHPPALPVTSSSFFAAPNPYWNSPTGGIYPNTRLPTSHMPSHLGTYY
# Summary of the method: as §1
# [5] = target: ELF1 (Homo sapiens, UniProt P32519 1-619); conditions: protein: recombinant; tags: N-terminal GST; dsDNA, one strand shown
# ELF1, sequence (P32519 whole entry): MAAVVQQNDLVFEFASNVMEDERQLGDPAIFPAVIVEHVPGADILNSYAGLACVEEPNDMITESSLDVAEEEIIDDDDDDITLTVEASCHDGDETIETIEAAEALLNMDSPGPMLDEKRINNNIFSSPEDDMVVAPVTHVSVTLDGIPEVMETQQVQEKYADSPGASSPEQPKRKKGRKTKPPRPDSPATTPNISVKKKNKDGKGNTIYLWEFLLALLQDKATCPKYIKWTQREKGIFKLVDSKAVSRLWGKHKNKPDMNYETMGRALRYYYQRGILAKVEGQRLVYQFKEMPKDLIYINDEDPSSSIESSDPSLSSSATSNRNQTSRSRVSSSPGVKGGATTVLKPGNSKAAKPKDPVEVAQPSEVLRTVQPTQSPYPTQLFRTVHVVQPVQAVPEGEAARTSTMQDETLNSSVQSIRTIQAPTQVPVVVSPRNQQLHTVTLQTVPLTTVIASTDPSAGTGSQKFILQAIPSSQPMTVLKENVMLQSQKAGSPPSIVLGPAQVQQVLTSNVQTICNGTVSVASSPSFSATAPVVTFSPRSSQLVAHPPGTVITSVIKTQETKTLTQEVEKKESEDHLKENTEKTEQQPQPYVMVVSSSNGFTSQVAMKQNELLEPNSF
# Summary of the method: as §1
# [6] = target: T5, EHF (Homo sapiens, UniProt Q9NZC4 1-300); conditions: protein: recombinant; tags: N-terminal GST; dsDNA, one strand shown
# T5 sequence: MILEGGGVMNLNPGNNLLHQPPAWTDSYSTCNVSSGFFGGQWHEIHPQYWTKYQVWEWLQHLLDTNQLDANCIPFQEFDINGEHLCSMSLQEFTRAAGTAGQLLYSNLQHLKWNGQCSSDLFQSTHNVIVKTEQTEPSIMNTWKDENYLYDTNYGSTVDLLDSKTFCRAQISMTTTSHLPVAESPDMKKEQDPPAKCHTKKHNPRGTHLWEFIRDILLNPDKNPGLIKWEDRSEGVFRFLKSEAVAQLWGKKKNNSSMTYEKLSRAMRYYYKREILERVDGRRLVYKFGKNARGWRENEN
# Summary of the method: as §1
# [7] = target: SPI1 (Homo sapiens, UniProt P17947 1-270); conditions: protein: recombinant; tags: N-terminal GST; dsDNA, one strand shown
# Summary of the method: as §1
# [8] = target: SPIB (Homo sapiens, UniProt Q01892 1-262); conditions: protein: recombinant; tags: N-terminal GST; dsDNA, one strand shown
# SPIB, sequence (Q01892 whole entry): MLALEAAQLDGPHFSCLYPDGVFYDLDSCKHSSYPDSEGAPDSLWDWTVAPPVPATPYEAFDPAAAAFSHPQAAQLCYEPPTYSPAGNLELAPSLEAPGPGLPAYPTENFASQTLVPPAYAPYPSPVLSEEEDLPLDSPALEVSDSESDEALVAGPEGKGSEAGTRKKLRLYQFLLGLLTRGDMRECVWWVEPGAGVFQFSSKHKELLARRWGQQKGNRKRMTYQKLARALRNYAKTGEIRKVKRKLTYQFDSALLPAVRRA
# Summary of the method: as §1
# [9] = target: T6, ELK3 (Homo sapiens, UniProt P41970 1-407); conditions: protein: recombinant; tags: N-terminal GST; dsDNA, one strand shown
# T6 sequence: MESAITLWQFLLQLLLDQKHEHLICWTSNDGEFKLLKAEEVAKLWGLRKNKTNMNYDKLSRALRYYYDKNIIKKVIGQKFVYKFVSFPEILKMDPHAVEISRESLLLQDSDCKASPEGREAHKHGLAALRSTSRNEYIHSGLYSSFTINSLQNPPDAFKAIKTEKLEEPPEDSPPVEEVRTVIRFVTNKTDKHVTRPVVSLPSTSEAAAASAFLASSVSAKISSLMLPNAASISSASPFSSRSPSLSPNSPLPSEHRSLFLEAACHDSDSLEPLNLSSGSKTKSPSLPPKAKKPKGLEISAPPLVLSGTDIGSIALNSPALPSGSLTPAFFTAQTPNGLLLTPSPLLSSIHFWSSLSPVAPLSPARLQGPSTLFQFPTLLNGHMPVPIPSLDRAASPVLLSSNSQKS
# Summary of the method: as §1
# [10] = target: T7, FEV (Homo sapiens, UniProt Q99581 1-238); conditions: protein: recombinant; tags: N-terminal GST; dsDNA, one strand shown
# T7 sequence: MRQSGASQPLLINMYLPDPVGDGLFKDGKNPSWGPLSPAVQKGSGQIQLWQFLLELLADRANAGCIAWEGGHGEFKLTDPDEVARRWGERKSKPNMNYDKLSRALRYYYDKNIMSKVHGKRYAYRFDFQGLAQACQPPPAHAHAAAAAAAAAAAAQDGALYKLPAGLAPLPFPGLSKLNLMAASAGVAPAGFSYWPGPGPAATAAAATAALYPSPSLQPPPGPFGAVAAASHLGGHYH
# Summary of the method: as §1
# [11] = target: ETV5 (Homo sapiens, UniProt P41161 1-510); conditions: protein: recombinant; tags: N-terminal GST; dsDNA, one strand shown
# ETV5, sequence (P41161 whole entry): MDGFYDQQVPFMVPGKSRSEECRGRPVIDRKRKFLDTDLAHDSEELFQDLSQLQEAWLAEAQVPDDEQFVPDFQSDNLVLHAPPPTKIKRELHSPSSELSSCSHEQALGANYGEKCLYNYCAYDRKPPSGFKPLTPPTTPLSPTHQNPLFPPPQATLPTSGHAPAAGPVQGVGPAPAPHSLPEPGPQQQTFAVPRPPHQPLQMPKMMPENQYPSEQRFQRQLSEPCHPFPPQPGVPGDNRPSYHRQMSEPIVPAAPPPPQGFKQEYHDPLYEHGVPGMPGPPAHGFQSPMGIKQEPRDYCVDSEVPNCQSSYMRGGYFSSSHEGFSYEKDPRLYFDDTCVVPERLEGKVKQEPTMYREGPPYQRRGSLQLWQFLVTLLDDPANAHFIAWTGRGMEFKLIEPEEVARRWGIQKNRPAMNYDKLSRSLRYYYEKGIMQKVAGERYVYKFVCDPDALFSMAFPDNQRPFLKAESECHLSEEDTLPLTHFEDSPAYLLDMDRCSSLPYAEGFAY
# Summary of the method: as §1
# [12] = target: HSF1 (Homo sapiens, UniProt Q00613 1-529); conditions: protein: recombinant; tags: N-terminal GST; chain copies: 3; dsDNA, one strand shown
# HSF1, sequence (Q00613 whole entry): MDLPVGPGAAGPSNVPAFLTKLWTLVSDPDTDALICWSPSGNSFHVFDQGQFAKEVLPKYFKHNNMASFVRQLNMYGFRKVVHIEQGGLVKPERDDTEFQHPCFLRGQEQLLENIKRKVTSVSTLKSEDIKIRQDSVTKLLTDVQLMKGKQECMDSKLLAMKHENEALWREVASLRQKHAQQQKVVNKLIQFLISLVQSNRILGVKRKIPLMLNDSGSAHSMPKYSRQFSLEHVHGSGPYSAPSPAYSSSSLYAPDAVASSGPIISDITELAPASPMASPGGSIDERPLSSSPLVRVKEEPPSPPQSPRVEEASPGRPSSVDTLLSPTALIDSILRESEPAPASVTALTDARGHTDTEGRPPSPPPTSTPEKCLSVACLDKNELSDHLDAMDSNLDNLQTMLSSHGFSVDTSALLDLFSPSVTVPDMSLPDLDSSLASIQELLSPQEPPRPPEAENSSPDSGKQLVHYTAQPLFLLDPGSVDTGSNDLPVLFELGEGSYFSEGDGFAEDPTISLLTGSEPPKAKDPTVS
# Summary of the method: as §1
# [13] = target: T8, SPIC (Homo sapiens, UniProt Q8N5J4 1-248); conditions: protein: recombinant; tags: N-terminal GST; dsDNA, one strand shown
# T8 sequence: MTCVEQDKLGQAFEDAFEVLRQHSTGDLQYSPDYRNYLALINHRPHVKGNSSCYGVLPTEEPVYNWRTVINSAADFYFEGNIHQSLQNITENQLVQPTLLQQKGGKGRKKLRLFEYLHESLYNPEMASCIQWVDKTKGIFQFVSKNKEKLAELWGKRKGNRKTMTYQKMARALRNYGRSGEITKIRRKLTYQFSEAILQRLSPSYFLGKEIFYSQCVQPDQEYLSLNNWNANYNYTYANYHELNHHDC
# Summary of the method: as §1
# [14] = target: ELF4 (Homo sapiens, UniProt Q99607 1-663); conditions: protein: recombinant; tags: N-terminal GST; dsDNA, one strand shown
# ELF4, sequence (Q99607 whole entry): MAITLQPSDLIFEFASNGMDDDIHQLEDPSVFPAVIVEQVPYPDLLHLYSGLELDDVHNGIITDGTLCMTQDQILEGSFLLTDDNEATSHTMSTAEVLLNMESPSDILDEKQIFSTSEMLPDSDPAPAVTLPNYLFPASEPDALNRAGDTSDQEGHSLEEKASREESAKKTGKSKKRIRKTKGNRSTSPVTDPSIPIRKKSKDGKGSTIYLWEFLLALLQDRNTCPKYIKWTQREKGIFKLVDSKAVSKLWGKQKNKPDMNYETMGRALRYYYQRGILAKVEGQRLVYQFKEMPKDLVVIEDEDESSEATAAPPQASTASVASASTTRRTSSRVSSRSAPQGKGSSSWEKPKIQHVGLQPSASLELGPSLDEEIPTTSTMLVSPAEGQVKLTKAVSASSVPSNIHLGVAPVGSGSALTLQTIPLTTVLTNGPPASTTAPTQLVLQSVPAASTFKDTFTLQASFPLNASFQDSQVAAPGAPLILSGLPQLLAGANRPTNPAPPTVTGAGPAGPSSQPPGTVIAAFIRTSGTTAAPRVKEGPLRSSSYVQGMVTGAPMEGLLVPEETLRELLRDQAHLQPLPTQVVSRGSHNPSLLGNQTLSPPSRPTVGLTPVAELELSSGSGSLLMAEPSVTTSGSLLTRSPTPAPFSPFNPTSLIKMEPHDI
# Summary of the method: as §1
# [15] = target: T9, ELK4 (Homo sapiens, UniProt P28324-2 1-405); conditions: protein: recombinant; tags: N-terminal GST; dsDNA, one strand shown
# T9 sequence: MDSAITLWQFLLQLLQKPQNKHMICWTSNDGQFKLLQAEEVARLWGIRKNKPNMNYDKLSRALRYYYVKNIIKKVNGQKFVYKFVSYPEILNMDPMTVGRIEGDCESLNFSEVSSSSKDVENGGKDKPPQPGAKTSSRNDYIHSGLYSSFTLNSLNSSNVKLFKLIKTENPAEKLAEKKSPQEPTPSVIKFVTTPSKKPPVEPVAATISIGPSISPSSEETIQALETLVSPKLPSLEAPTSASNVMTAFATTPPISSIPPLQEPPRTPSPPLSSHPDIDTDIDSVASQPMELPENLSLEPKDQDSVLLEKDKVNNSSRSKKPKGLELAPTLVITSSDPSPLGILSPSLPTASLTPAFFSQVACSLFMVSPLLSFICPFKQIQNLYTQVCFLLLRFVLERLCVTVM
# Summary of the method: as §1
# [16] = target: T10, ETV2 (Homo sapiens, UniProt O00321 1-342); conditions: protein: recombinant; tags: N-terminal GST; dsDNA, one strand shown
# T10 sequence: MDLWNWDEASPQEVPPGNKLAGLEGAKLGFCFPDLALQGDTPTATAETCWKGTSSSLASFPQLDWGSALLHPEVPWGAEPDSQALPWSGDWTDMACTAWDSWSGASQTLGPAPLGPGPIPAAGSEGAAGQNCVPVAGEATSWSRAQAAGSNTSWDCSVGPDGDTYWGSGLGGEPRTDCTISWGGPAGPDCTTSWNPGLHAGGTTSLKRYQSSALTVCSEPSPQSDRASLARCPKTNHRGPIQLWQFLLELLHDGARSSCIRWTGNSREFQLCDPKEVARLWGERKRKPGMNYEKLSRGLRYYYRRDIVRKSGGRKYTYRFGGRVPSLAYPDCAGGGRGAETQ
# Summary of the method: as §1
# [17] = target: T11, ELF3 (Homo sapiens, UniProt P78545 1-371); conditions: protein: recombinant; tags: N-terminal GST; dsDNA, one strand shown
# T11 sequence: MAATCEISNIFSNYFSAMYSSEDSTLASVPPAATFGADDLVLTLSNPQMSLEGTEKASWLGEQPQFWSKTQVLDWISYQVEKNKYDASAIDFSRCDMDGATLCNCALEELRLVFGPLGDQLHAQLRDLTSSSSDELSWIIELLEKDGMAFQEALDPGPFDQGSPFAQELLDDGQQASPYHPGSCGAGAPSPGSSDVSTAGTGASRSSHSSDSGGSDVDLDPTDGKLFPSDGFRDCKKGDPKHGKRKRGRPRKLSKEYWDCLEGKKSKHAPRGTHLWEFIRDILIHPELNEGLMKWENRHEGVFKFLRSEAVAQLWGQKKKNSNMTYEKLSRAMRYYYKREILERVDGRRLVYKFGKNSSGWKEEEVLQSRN
# Summary of the method: as §1
# [18] = target: CRX (Homo sapiens, UniProt O43186 1-299); conditions: protein: recombinant; tags: N-terminal GST; dsDNA, one strand shown
# CRX, sequence (O43186 whole entry): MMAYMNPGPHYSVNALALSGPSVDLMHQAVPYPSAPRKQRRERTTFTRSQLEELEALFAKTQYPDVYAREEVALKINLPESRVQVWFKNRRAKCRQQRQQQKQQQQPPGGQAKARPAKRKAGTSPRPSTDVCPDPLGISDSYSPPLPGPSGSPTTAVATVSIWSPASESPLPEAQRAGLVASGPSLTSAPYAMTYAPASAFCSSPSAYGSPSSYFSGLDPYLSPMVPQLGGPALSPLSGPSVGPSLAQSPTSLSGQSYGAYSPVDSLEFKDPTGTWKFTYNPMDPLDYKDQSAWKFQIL
# Summary of the method: as §1
# [19] = target: ETV1 (Homo sapiens, UniProt P50549 1-477); conditions: protein: recombinant; tags: N-terminal GST; dsDNA, one strand shown
# ETV1, sequence (P50549 whole entry): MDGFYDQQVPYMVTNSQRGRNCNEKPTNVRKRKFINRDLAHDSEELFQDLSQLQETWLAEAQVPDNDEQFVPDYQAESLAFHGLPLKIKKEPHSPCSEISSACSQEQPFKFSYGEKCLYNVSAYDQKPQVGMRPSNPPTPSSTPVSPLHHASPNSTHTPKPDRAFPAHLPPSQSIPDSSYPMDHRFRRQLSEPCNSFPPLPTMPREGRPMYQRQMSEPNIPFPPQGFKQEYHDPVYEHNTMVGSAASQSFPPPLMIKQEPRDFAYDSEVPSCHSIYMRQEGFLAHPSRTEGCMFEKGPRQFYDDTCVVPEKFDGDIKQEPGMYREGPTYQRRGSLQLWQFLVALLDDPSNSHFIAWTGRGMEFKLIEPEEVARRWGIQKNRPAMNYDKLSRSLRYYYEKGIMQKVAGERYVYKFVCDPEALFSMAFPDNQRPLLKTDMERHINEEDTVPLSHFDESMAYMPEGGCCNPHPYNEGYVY
# Summary of the method: as §1
sequence,measurement,setting,value
ATCCGG,binding signal,[1],"2.65 fold enrichment (6-mer frequency, TF over GST control)"
same,binding signal,[2],"2.59 fold enrichment (6-mer frequency, TF over GST control)"
same,binding signal,[3],"2.37 fold enrichment (6-mer frequency, TF over GST control)"
same,binding signal,[4],"3.22 fold enrichment (6-mer frequency, TF over GST control)"
same,binding signal,[5],"2.29 fold enrichment (6-mer frequency, TF over GST control)"
same,binding signal,[6],"2.65 fold enrichment (6-mer frequency, TF over GST control)"
same,binding signal,[7],"2.37 fold enrichment (6-mer frequency, TF over GST control)"
same,binding signal,[8],"2.77 fold enrichment (6-mer frequency, TF over GST control)"
same,binding signal,[9],"2.66 fold enrichment (6-mer frequency, TF over GST control)"
same,binding signal,[10],"4.68 fold enrichment (6-mer frequency, TF over GST control)"
same,binding signal,[11],"2.87 fold enrichment (6-mer frequency, TF over GST control)"
same,binding signal,[12],"1.31 fold enrichment (6-mer frequency, TF over GST control)"
same,binding signal,[13],"2.35 fold enrichment (6-mer frequency, TF over GST control)"
same,binding signal,[14],"2.17 fold enrichment (6-mer frequency, TF over GST control)"
same,binding signal,[15],"2.1 fold enrichment (6-mer frequency, TF over GST control)"
same,binding signal,[16],"2.6 fold enrichment (6-mer frequency, TF over GST control)"
same,binding signal,[17],"2.31 fold enrichment (6-mer frequency, TF over GST control)"
same,binding signal,[18],"1.48 fold enrichment (6-mer frequency, TF over GST control)"
same,binding signal,[19],"2.66 fold enrichment (6-mer frequency, TF over GST control)"
